The nature of test [1]: Cytotoxicity counterscreen for inhibitors of SARS-CoV-2 cell entry (AID 1645845). Also: nearly all actives have a fitted effect of over 50% in size. As to activity change, negative = cytotoxicity: % is scaled to controls: 0 for no effect and ±100 for the full control effect. In short, it runs like this: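 48 h compound treatment (after 1 h preincubation), HEK293-ACE2 cells, 37 C/5% CO2; ATP luminescence endpoint; normalized to cell wells and media blanks.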
In general terms: The purpose of a counterscreen is to sort out artefacts and off-target activity.

Test [2] is described as follows: Primary qHTS to identify inhibitors of SARS-CoV-2 cell entry (AID 1645846). Also: nearly all actives have a fitted effect of over 45% in size. To be noted: activity change, negative = inhibition: at 57.1 µM (top of the series) unless noted. In short, it runs like this:
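Inhibition of spike-mediated entry was scored in human ACE2-transfected Expi293F cells. Particles were MLV-pseudotyped with Wuhan-Hu-1 S carrying a 19-aa C-terminal deletion; signal was luciferase after two days, scaled between spike PP and fusion-protein-free PP.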
(qHTS replaces the single test concentration by a dilution series.)

Several values for one entry are separate records, joined by “and”; a condition that tells them apart may be missing. Equal entries are not always repeated. Inconclusive results are not listed. Activity calls are given as the source filed them. Calls follow the shape of the full dose curve.
Potency is read from the fitted curve at half-maximal effect.

For the compound `CCN1CCN(c2cc(-c3ccc(F)cc3)c3c(n2)CCCCCC3)CC1`, the Potency result in test [1] and in test [2] was “inactive” each time.
Regarding `CCCCC[C@H](O)C=C[C@H]1[C@H](O)CC(=O)[C@H]1CC=CCCCC(=O)O`, the Potency result in test [1] and in test [2] was “inactive” in each case.
As to `COc1cc(OC)cc(OC)c1`, the Potency entry in test [1] and in test [2] was “inactive” in each case.
Regarding `CCCC(=O)OC[C@@H](OC(=O)CCC)[C@@H](OC(=O)CCC)[C@H](Cn1c2nc(=O)[nH]c(=O)c-2nc2cc(C)c(C)cc21)OC(=O)CCC`, the Potency entry in test [1] is “inactive”. Also, the activity change, negative = inhibition in test [2] is -16.8%.
For `CCOc1ccc(NC(C)=O)cc1`, the Potency result in test [1] and in test [2] was “inactive” throughout.
Turning to `CN(C)CCOC(c1ccccc1)c1ccccc1`, the Potency result in test [1] is “inactive”. Further, the activity change, negative = inhibition in test [2] is -13.9%.
For `CC(=O)Oc1ccc2c(c1)CC[C@@H]1[C@@H]2CC[C@]2(C)[C@@H](O)CC[C@@H]12`, in test [1], the Potency result was “inactive”. Further, the activity change, negative = inhibition in test [2] was -11%.
As for `O=C1O[C@H]([C@@H](O)CO)C(O)=C1O`, the Potency entry in test [1] and in test [2] was “inactive” each time.
In the case of `O=c1[nH]cnc2c1ncn2[C@@H]1O[C@H](CO)[C@@H](O)[C@H]1O`, the Potency result in test [1] and in test [2] was “inactive” each time.
For `C[N+]1(C)CCC(=C(c2ccccc2)c2ccccc2)CC1`, in test [1], the Potency entry is “inactive”. For the same compound, the activity change, negative = inhibition in test [2] was -5.21%.
The corresponding values for `C[N+]1(CC2COC(c3ccccc3)(c3ccccc3)O2)CCCCC1` (stereo not given) are “inactive” and 1.26% [at 27.1 µM].
For `CN(C)[C@@H]1C(=O)C(C(=O)NCN2CCCC2)=C(O)[C@@]2(O)C(=O)C3=C(O)c4c(O)cccc4[C@@](C)(O)C3C[C@@H]12` (stereo not given in full), the Potency entry in test [1] and in test [2] was “inactive” in each case.
Turning to `CCN(CC)CCNC(C(=O)OCCC(C)C)c1ccccc1` (stereo not given), the Potency entry in test [1] was “inactive”. Further, the activity change, negative = inhibition in test [2] is -14.1%.
On the same counts, the results for `C=CCc1ccccc1OCC(O)CNC(C)C` (stereo not given) are “inactive” and -22.8%.
In the case of `Cc1cc(O)c(C(C)C)cc1Cl`, the Potency result in test [1] and in test [2] was “inactive” throughout.
In the case of `CN(C)C(=O)Oc1cccc([N+](C)(C)C)c1`, the Potency entry in test [1] was “inactive”. In test [2], the activity change, negative = inhibition was -1.02%.
On to `COC(=O)C1=C(C)NC(C)=C(C(=O)OC)C1c1ccccc1[N+](=O)[O-]`, for which the Potency result in test [1] is “inactive”. For the same compound, in test [2], the activity change, negative = inhibition is -30.6%.
With `NCCc1ccc(O)c(O)c1`, the Potency result in test [1] is “inactive”. In test [2], the activity change, negative = inhibition was -18% and -6.68%.
Take `O=[N+]([O-])c1nccn1CO[C@@H](CO)[C@H](O)CO`: the Potency entry in test [1] and in test [2] was “inactive” each time.
Regarding `O=C(O)CCC(=O)c1ccc(-c2ccccc2)cc1`, the Potency result in test [1] and in test [2] was “inactive” in each case.
`CC1(C)S[C@@H]2[C@H](N=CN3CCCCCC3)C(=O)N2[C@H]1C(=O)O`: the Potency entry in test [1] is “inactive”. Further, the activity change, negative = inhibition in test [2] was 0.13%.
On the same counts, the results for `CCOC(=O)c1cccc(N)c1` are “inactive” and -8.06%.
On to `Cc1ccc(/C=N/n2c(-c3ccccc3)csc2=S)cc1`, for which the Potency entry in test [1] was “inactive”. In addition, in test [2], the activity change, negative = inhibition is -8.63%.
For `Cc1ccc2c(Cl)cc(Cl)c(O)c2n1`, the Potency entry in test [1] and in test [2] was “inactive” throughout.
With `C[C@H]1COc2c(C3(N)CC3)c(F)cc3c(=O)c(C(=O)O)cn1c23`, in test [1], the Potency result was “inactive”. The activity change, negative = inhibition in test [2] is -12.8%.
Turning to `CCNC(=O)NCCCOc1cccc(CN2CCCCC2)c1`, the Potency entry in test [1] and in test [2] was “inactive” each time.
With `FC(F)(F)C(Cl)Br` (stereo not given), the Potency result in test [1] is “inactive”. Also, the activity change, negative = inhibition in test [2] was -18.5%.
`CCOC(=O)c1c(N)sc2c1CCN(Cc1ccccc1)C2`: the Potency entry in test [1] and in test [2] was “inactive” each time.
In the case of `C/C(=C(\CCOP(=O)(O)O)SC(=O)c1ccccc1)N(C=O)Cc1cnc(C)nc1N`, in test [1], the activity change, negative = cytotoxicity is 0.654% [at 5.25 µM] (inactive). For the same compound, the outcome in test [2] was “inactive [at 5.25 µM]”.
As for `OCCN1CCN(CCCN2c3ccccc3C=Cc3ccccc32)CC1`, in test [1], the Potency result was “inactive”. The activity change, negative = inhibition in test [2] is -17.2%.
The corresponding values for `CN(C)CCCOC1(Cc2ccccc2)CCCCCC1` are “inactive” and -0.0488%.
As to `CO/N=C(/C(=O)N[C@@H]1C(=O)N2C(C(=O)O)=C(Cn3nnc(C)n3)CS[C@H]12)c1csc(N)n1`, the Potency entry in test [1] and in test [2] was “inactive” throughout.
Consider `COC(=O)C1=C(C)NC(C)=C(C(=O)OCCCN2CCC(c3ccccc3)(c3ccccc3)CC2)C1c1cccc([N+](=O)[O-])c1` (stereo not given), for which the Potency in test [1] was 28.2 µM (active); in test [2], 8.91 µM (active).
For the compound `Cc1ccc(C(C)OC(=O)C2(C)CCC(C(=O)O)C2(C)C)cc1` (stereo not given), the Potency result in test [1] was “inactive”. In test [2], the activity change, negative = inhibition is -10.3%.
For `Cc1c(C)c2c(c(C)c1OC(=O)CCC(=O)OCCO)CC[C@@](C)(CCC[C@H](C)CCC[C@H](C)CCCC(C)C)O2`, the Potency result in test [1] was “inactive”. Further, the Potency in test [2] is 28.2 µM (active).
Take `C=CCCCCCCCCC(=O)O`: the Potency entry in test [1] and in test [2] was “inactive” each time.
As for `C/C=C/c1ccc(OC)cc1`, the Potency entry in test [1] and in test [2] was “inactive” in each case.
For `O=C(NN1CCCC1)NS(=O)(=O)c1ccc(Cl)cc1`, the Potency entry in test [1] and in test [2] was “inactive” throughout.
On to `CC(O)COc1ccccc1` (stereo not given), for which the Potency entry in test [1] and in test [2] was “inactive” throughout.
With `CCCCC(=O)O[C@]1(C(=O)CO)[C@@H](C)C[C@H]2[C@@H]3CCC4=CC(=O)C=C[C@]4(C)[C@@]3(F)[C@@H](O)C[C@@]21C`, the Potency entry in test [1] and in test [2] was “inactive” in each case.
On to `c1ccc(CNCCNCc2ccccc2)cc1`, for which the Potency result in test [1] is “inactive”. For the same compound, the activity change, negative = inhibition in test [2] is -30.1%.
On to `NS(=O)(=O)c1ccc(N2CCCCS2(=O)=O)cc1`, for which the Potency entry in test [1] and in test [2] was “inactive” throughout.
For the compound `O=C(O)/C=C/c1ccc(Cn2ccnc2)cc1`, the Potency result in test [1] and in test [2] was “inactive” in each case.
For the compound `CC1(C)OC[C@@H](COC(=O)CCc2ccc(OC[C@@H](O)CNCCNC(=O)N3CCOCC3)cc2)O1`, the Potency result in test [1] is “inactive”. The activity change, negative = inhibition in test [2] is -4.74%.
The corresponding values for `C[C@@H]1CCN(C(=O)[C@H](CCCN=C(N)N)NS(=O)(=O)c2cccc3c2NC[C@H](C)C3)[C@@H](C(=O)O)C1` are “inactive” and -11.8%.

The record behind these values is PubChem BioAssay (NCATS).
